# HCMV inh = inhibitors of human cytomegalovirus; HFF cells, HCMV-luciferase reporter, 72 h; active compounds read low; activity change, negative = inhibition, % at 57.5 µM; 410,000 compounds, 4.5% hits; AID 1259415; in the data active means activity change below about -60%; inconclusive means no clear call, values can overlap the other calls; inactive means above about -39%; further: on the % scale 0 is the no-effect control and ±100 the full control effect
#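 Compounds were evaluated in HFFs infected with an HCMV luciferase reporter virus (MOI 1 PFU/cell). Luciferase in lysates collected 72 h post infection served as the replication measure.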
# Sm TGR block = blocks Schistosoma mansoni thioredoxin glutathione reductase; Q962Y6; purified TGR, DTNB reduction, TNB absorbance 405 nm; Potency, µM (titrated, usually from 114 µM), inactives show top-dose activity change, negative = inhibition, usual class: inhibitors; 360,000 compounds, 3% hits; AID 485364; further: potency means the concentration at half of the fitted maximal effect; on the % scale 0 is the no-effect control and ±100 the full control effect; nearly all actives have a fitted effect of over 60% in size
#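 TGR 20 nM + NADPH 100 uM (dispensed conc.), cpd preinc 15 min RT; start with NADPH (500 uM addition) then DTNB (15 mM addition). Kinetic TNB absorbance, 405 nm filter. Four-parameter Hill fit across titration.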
# SARS PLpro yeast = blocks SARS-CoV papain-like protease in a yeast assay; S. cerevisiae expressing SARS-CoV PLpro, growth rescue; Potency, µM (titrated, usually from 32.9 µM), for inactives: at the highest dose activity, positive = growth rescue, hits mostly activators; 330,000 compounds, 0.19% hits; calls by dose curve; further: potency means the concentration at half of the fitted maximal effect; 0% is about no effect; nearly all actives have a fitted effect of over 55% in size
# Pf growth 96h = inhibits malaria parasite growth, 96 h | AID 504834 | P. falciparum luciferase reporter growth, 96 h | 320,000 compounds, 6.9% hits | Potency, µM (highest dose often 28.7 µM), inactives show at the highest dose activity change, negative = inhibition, usual class: inhibitors; further: potency means the concentration at half of the fitted maximal effect; on the % scale 0 is the no-effect control and ±100 the full control effect
#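 P. falciparum expressing integrated firefly luciferase grown in erythrocytes (2% hematocrit, 0.05% parasitemia final) with compounds for 96 hours at 37 C, 5% CO2. Growth inhibition read as loss of luminescence after adding luciferase detection reagent.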
# Pf growth 48h = P. falciparum growth inhibition at 48 hours (one generation) | P. falciparum luciferase growth in erythrocytes, 48 h | Potency, µM (series often up to 28.7 µM), inactives show top-dose activity change, negative = inhibition, usual class: inhibitors | 310,000 compounds, 5.9% hits | AID 504832; further: potency means the concentration at half of the fitted maximal effect; on the % scale 0 is the no-effect control and ±100 the full control effect
#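 A one-generation exposure of luciferase-tagged malaria parasites in RPMI 1640/Albumax erythrocyte culture, 37 C and 5% CO2. Inhibition is inferred from decreased luminescence after adding detection reagent.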
# HCV inh = HCV inhibition | Potency, µM (series often up to 41.8 µM), without a hit: top-dose activity change, negative = inhibition, actives largely listed as inhibitors | Huh7.5.1 HCVcc-Cre infection, luciferase reporter, 44 h | AID 651820 | 340,000 compounds, 3.4% hits; further: potency means the concentration at half of the fitted maximal effect; on the % scale 0 is the no-effect control and ±100 the full control effect
#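 Reporter virus HCVcc-Cre (~0.5 moi) infects cells exposed to compound; seeding density 1,000 cells/well with 4 h settling beforehand. Luminescence, 15 sec read, taken 44 h post-infection following a 15 min RT substrate incubation.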
# Numbers without * were called inactive; ? = inconclusive; · = no result shown; ! = repeats disagree; [ ] = remark or other dose. In the library only some 15% were active in any assay of this set; here they are far more common. Unless noted, the call rests on the fitted dose curve; in most records, active means well fitted curve in the direction sought with a large enough effect; inconclusive means small, poorly fitted or top-dose-only effect, or another doubt; inactive means no such curve, though single readings can be large; an effect the other way counts as inactive or inconclusive.
SMILES,HCMV inh,Sm TGR block,SARS PLpro yeast,Pf growth 96h,Pf growth 48h,HCV inh
COc1ccc(Cl)cc1NC(=O)[C@H]1O[C@@H]2OC(C)(C)O[C@@H]2[C@H]2OC(C)(C)O[C@H]21,18.6,2.4%,·,·,·,·
CCOC(=O)N1C(=O)[C@@](c2ccc(Cl)cc2)(C(C)C)N1C(=O)OCC,44.0,11.2µM*,-25.0%,56.5%,?,53.4%
O=C(NCCN1CCCC1)c1ccc2c(c1)N(Cc1cccc(Cl)c1)C(=O)c1ccccc1S2(=O)=O,-76.7*,-13.6%,-0.4%,0.0%,8.28µM*,?
CCOc1ccc(NC(c2ccccn2)c2oc(CO)cc(=O)c2O)cc1 (configuration not stated),-25.4,10µM*,24.4%,?,192.3%,-6.3%
COc1ccc(C(CNc2ncnc3sccc23)N(C)C)cc1OC (configuration not stated),84.9,-26.4%,1.6%,-0.5%,-19.2%,-3.4%
CCc1nn(CC(=O)NCCCN(CC(C)C)CC(C)C)c(=O)c2cc3sc(C)cc3n12,2.9,-0.4%,·,·,·,·
COC(=O)/C=C/c1ccc(OC(=O)c2ccncc2)cc1,-9.2,2.5%,12.8%,13.1µM*,9.6%,13.6%
COc1ccc2nc(NC(=O)CSc3nnnn3C3CCCCC3)sc2c1,-3.5,-1.1%,·,-8.6%,4.2%,-4.3%
O=C(COc1ccccc1/C=C1\SC(=S)NC1=O)Nc1ccc(F)cc1,-28.1,·,9.4%,·,·,0.5%
Cc1ccc2c(C)c(C(=O)N3CCN(Cc4ccc5c(c4)OCO5)CC3)oc2c1C,0.0,-1.8%,-4.7%,?,?,11.2µM*
Cc1ccc(NC(=O)/C(=C\c2cccnc2)NC(=O)c2ccco2)cc1,34.5,-21.1%,16.4%,3.29µM*,?,16.1%
C/C=C/COC(=O)c1[nH]c2c(c1C)C(=O)CC(c1ccc(N(C)C)cc1)C2 (configuration not stated),-15.3,-18.7%,-16.0%,17.0%,?,5.62µM*
Cc1ccc(-n2c3c(c(=O)[nH]c2=O)C(NS(=O)(=O)c2ccc(C)cc2)(C(F)(F)F)C(=O)N3)cc1 (configuration not stated),12.7,9.3%,-2.6%,244.9%,?,19.8%
O=C(Nc1cccc(NC(=O)c2ccco2)c1)c1cccc(Br)c1,-90.1*,0.0%,-23.8%,-13.5%,0.0%,-27.6%
CCOC(=O)C1CCN(Cc2c(F)cccc2Cl)CC1,42.4,5.9%,4.2%,2.7%,12.7%,3.5%
Cn1cc(C2CC(c3ccccc3)=NN2C(=O)c2ccccc2)c2ccccc21 (configuration not stated),-21.2,3.9%,9.7%,8.28µM*,8.28µM*,?
O=C(NCCCN1CCCC1=O)C1CCN(S(=O)(=O)c2cc(C(F)(F)F)ccc2Cl)CC1,-4.6,-1.4%,-3.1%,-28.2%,2.0%,7.7%
COc1ccc(N2C(=O)c3ccccc3NC(=O)C2C(=O)Nc2ccc3c(c2)OCCO3)cc1 (configuration not stated),35.2,·,·,·,·,·
O=C1NC(=Nc2ccccc2)S/C1=C\c1ccccc1,-85.8*,-2.5%,3.1%,0.2%,-21.1%,0.1%
FC(F)Oc1ccc(-n2cc(-c3ccccc3)[n+]3c2CCCCC3)cc1,-21.4,23.9%,-0.6%,?,1.17µM*,-10.7%
O=C(C1CCCN(S(=O)(=O)c2cccc3nsnc23)C1)N1CC=C(c2ccccc2)CC1 (configuration not stated),-61.4*,-22.7%,-3.2%,41.1%,?,12.6µM*
O=S(=O)(NCC(c1ccco1)N1CCN(c2ccccc2F)CC1)c1ccccc1 (configuration not stated),-34.3,-1.9%,-5.5%,5.8%,9.5%,0.8%
CCC1CN(C(=O)N2CCC(C(=O)NCc3ccc(OC)cc3OC)CC2)c2cc(C)ccc2O1 (configuration not stated),66.7,17.8%,·,·,·,·
Cc1ccc(NS(=O)(=O)c2ccc3c(c2)C(=O)c2ccccc2C3=O)c(C)c1,-17.6,-11.4%,15.4%,?,-11.6%,?
CCOC(=O)NC1(Nc2ccc(C)cc2)Oc2ccccc2O1,40.4,39.8µM*,1.4%,?,-2.0%,?
SMILES,HCMV inh,Sm TGR block,SARS PLpro yeast,Pf growth 96h,Pf growth 48h,HCV inh
O=C(CSc1nnc(-c2ccco2)o1)Nc1c(F)cccc1F,-5.2,-18.0%,2.3%,1.0%,22.8%,17.0%
COc1ccc(Cl)cc1NC(=O)c1nnn(CC(=O)Nc2ccc(OC)c(OC)c2)c1N,-33.7,5.7%,6.2%,?,21.4%,7.0%
Cc1ccc(S(=O)(=O)N2CCC(=O)N(C(COCc3cccc(Cl)c3)C(C)C)CC2)cc1 (configuration not stated),-11.4,-16.1%,-9.1%,10.4µM*,14.7µM*,-1.0%[8.37 µM]
C[C@@H]1CC=C[C@H]2[C@H]1C(=O)N(Cc1ccccc1)[C@H]2c1ccc(-c2ccc(N(C)C)cc2)cc1F,12.0,-33.8%,0.1%,?,?,-25.7%
CC1CCCCN1CCNC(=O)c1ccc2c(c1)N(Cc1ccccc1)C(=O)c1ccccc1S2(=O)=O (configuration not stated),-3.7,-14.1%,0.5%,?,5.22µM*,?
CC(=O)Nc1cccc(NC(=O)CN2C(=O)CCSc3ccccc32)c1,19.6,-0.2%,·,·,·,·
COc1ccc(-c2nn(CC(=O)NCCc3ccccc3)c(=S)n2C)cc1,-95.7*,-14.4%,9.3%,?,-10.1%,?
O=C(c1ccco1)N1CCN(C(=O)C(Cc2ccccc2)NS(=O)(=O)c2cccs2)CC1 (configuration not stated),24.2,25.1µM*,3.1%,11.9%,18.2%,16.1%
CCOc1ccc(OCCCC(=O)Nc2cc(Cl)ccc2-n2cncn2)cc1,-71.8*,-0.8%,3.3%,-5.9%,-29.9%,?
Cc1nn(C(=O)c2ccc(Cl)cc2)c(C)c1S(=O)(=O)N1CCCCCC1,2.8,-9.6%,·,·,·,·
Cc1ccc(NC(=O)C(c2ccc(Cl)cc2Cl)N2CCCC2)cc1 (configuration not stated),-64.9*,-12.1%,8.2%,27.2%,?,-14.2%
CCn1cc(C(=O)NC(C)CCc2ccccc2)c(=O)c2cc(S(=O)(=O)N(C)C)ccc21 (configuration not stated),-21.4,8.4%,0.5%,43.4%,6.57µM*,-5.6%
CCN(C[C@H]1N[C@@](C)(C(=O)OC)[C@H]2C(=O)N(Cc3ccccc3)C(=O)[C@@H]12)C(=O)Nc1ccc(F)cc1,-10.5,·,-4.4%,·,·,23.9%
Cc1oc(=O)c(NC(=O)c2ccccc2)cc1C(N)=O,15.7,-1.0%,-0.2%,?,-0.2%,-2.5%
O=C(NCCc1ccc(Cl)cc1)C1CCCO1 (configuration not stated),11.5,-13.6%,-0.1%,?,32.9%,13.4%
N#CCCn1cc(/C=N/NC(N)=S)c(-c2ccc(-c3ccccc3)cc2)n1,-40.0,0.5%,5.4%,?,?,11.2µM*

# Source: PubChem
